The text below walks through data of PubChem BioAssay (NCATS).

Records with an inconclusive call do not appear. Unmarked numbers belong to inactive results. The source made the active and inactive calls. Calls follow the shape of the dose curve; as a rule, active = well fitted inhibition curve with a large enough effect; inconclusive = small, poorly fitted or top-dose-only effect; inactive = flat fitted curve, though single readings scatter.
% is scaled to controls: 0 for no effect and ±100 for the full control effect.

Sequence of Calcium and integrin-binding protein 1 (Homo sapiens) (Q99828 whole entry, looked up): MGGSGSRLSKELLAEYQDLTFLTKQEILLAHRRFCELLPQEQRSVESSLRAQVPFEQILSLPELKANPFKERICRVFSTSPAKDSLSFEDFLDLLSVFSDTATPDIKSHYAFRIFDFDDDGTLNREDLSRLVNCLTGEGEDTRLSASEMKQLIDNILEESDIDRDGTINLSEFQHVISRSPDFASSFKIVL

This assay addresses Calcium and integrin-binding protein 1 (Homo sapiens) (UniProt Q99828). The experiment in a line: Primary qHTS for Identification of Calcium Integrin Binding Protein 1 (CIB1) Competitor (AID 1508620).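 Also: GST tagged CIB1 binding a fluorescein labelled alphaIIb integrin peptide tracer; top concentration of the series differs between compounds.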 To be noted: CIB1-GST / FITC-alphaIIb peptide fluorescence polarization; series mostly up to 57.7 µM; activity change, negative = inhibition: at the top concentration. An excerpt: Assay Provider: Ulhas P. Naik, PhD Sidney Kimmel Medical College Thomas Jefferson University, Philadelphia, PA Primary function of platelets is to maintain hemostasis. At the site of vascular injury, platelets adhere to adhesive proteins such as collagen and von Willebrand factor. Adherent platelets are activated and generate soluble platelet agonists such as thrombin, ADP and thromboxane A2. Following exposure of circulating platelets to these agonists, results in platelet shape change, granule secretion and activation of platelet integrin alphaIIb-beta3. Ligand binding to activated integrin alphaIIb-beta3 triggers outside-in signaling, leading to platelet aggregation, stabilization of platelet plug, and clot retraction. Upon atherosclerotic plaque rupture also causes platelet plug formation, which underlies a number of cardiovascular diseases such as myocardial infraction and stroke. A number of anti-platelet drugs such as aspirin, clopidogrel, prasugrel, vorapaxar, and eptifibatide are currently available to prevent the thrombotic complications. However, these anti-platelet agents have several limitations including inherent variability in individual responses, developing resistance, and serious bleeding side effects. For these reasons they are not suitable for long-term protection. Based on the experiences with current anti-platelet drugs, it appears that the most useful therapeutic approach is to intersect the secondary responses such as integrin outside-in signaling or recruitment of platelets by TxA2 and secreted ADP. Compounds, which can largely preserve the primary hemostatic function of platelets but inhibit secondary response will be most desired therapeutic agents for treatment of cardiovascular disease. CIB1 is a calcium integrin binding protein, which specifically interact with the alphaIIb subunit of integrin alphaIIb-beta3. Binding of CIB1 to alphaIIb regulates the outside-in signaling in platelets, which is needed for thrombus stabilization and thrombus growth. […] Therefore, we propose that discovery of a small molecule that can prevent the association of CIB1 and alphaIIb-beta3 will be a potential anti-platelet agent that can block the thrombus formation without undue effect on hemostasis. Reference: [1] Naik MU, Nigam A, Manrai P, et al. CIB1 deficiency results in impaired thrombosis: the potential role of CIB1 in outside-in signaling through integrin alpha IIb beta 3. J Thromb Haemost.
PROTOCOL TABLES SEQUENCE No. (1, 2, 3, etc.); […] (e.g., Cells, Incubation, Reagent, etc.); VALUE and DESCRIPTION. 1; Reagent; 3 uL; Protein or buffer (4/3x) 2; Compound; 46 nL; Control inhibitor / compound library 3; Time; 15 min; Room temperature incubation 4; Reagent; 1 uL; Fluorescent labeled peptide (4x) 5; Time; 1000 rpm; Centrifuge 6; Time; 15 min; Room temperature incubation 7; Detection; Ex 480/ Em 540; ViewLux Fluorescence Read NOTES (numbers refer to sequence above) 1; Protein Mixture: C1B1-GST (final concentrations of 1 uM). […] 3; Room temperature incubation. 4; Fluorescent Labeled Peptide: FITC-aIIb (final concentration of 100 nM). Sequence of alphaIIb peptide: Acetyl-[…]-FITC (purity is 95.83%). 5; Centrifuge 1000 rpm (164 g) for 15 seconds. 6; Room temperature incubation. 7; ViewLux Fluorescent Polization Read: excitation = 480(20) / emission = 540(25) S and P; FITC Dichroic mirror.
Consider `Nc1nc(-c2nn(Cc3ccccc3F)c3ncccc23)nc(N)c1N1CCOCC1`, for which the “activity change, negative = inhibition” value is -4.47%. In the case of `CCCNC(=O)Nc1ccc(Oc2ncnc3cc(OC)c(OC)cc23)cc1Cl`, the result was inactive. For `O=C(NCCCNc1nc(Nc2cccc(NC(=O)N3CCCC3)c2)ncc1I)c1cccs1`, the “activity change, negative = inhibition” value is 2.45%.

For the compound `CCN(CC)CCCCNc1ncc2cc(-c3cc(OC)cc(OC)c3)c(NC(=O)NC(C)(C)C)nc2n1`, the “activity change, negative = inhibition” value is -2.73%.

Consider `COc1cccc(Nc2c(C(N)=O)cnc3c(C)cc(S(=O)(=O)c4cccc(C(=O)N(C)C)c4)cc23)c1`, for which the result was inactive. For `COC(=O)c1ccc2c(C(=Nc3ccc(N(C)C(=O)CN4CCN(C)CC4)cc3)c3ccccc3)c(O)[nH]c2c1`, the result was inactive. Turning to `COc1cc2ncnc(Nc3ccc(F)c(Cl)c3)c2cc1NC(=O)C=CCN1CCCCC1`, the “activity change, negative = inhibition” value was 0.496%. Regarding `COc1cc2c(Nc3ccc(NC(=O)c4ccccc4)cc3)ncnc2cc1OCCCN1CCOCC1`, the result was inactive. Take `N#Cc1c(O)c2c(-c3ccc(-c4ccccc4O)cc3)csc2[nH]c1=O`: the outcome was inactive. As to `Nc1cc(C(F)(F)F)c(-c2cc(N3CCOCC3)nc(N3CCOCC3)n2)cn1`, the outcome was inactive. Consider `COc1cc(=C2C=c3ccccc3=N2)[nH]c1=Cc1[nH]c(C)cc1C`, for which the “activity change, negative = inhibition” value is 19.9%. Consider `CC1(O)CC(c2nc(-c3ccc4ccc(-c5ccccc5)nc4c3)c3c(N)nccn23)C1` (stereo not given), for which the outcome was inactive. For `CN1CCC(CNc2ccc3ncc(-c4cccc(OC(F)(F)F)c4)n3n2)CC1`, the result was inactive. Still for that read-out and setting: for `CC(C)c1cnn2c(NCc3ccccc3)cc(N[C@@H](CO)[C@H](O)CO)nc12` the value was “inactive”; for `Cn1c(=O)n(-c2ccc(C(C)(C)C#N)cc2)c2c3cc(-c4cnc5ccccc5c4)ccc3ncc21`, “inactive”; for `COc1cc2c(Oc3ccc(-c4cnc(Nc5ccc(F)cc5)n(C)c4=O)cc3F)ccnc2cc1OCCCN1CCOCC1`, “inactive”. As for `CN1CCN(Cc2ccc(NC(=O)Nc3ccc(Oc4cc(NC(=O)C5CC5)ncn4)cc3)cc2C(F)(F)F)CC1`, the result was inactive.

With `Cc1cccc(C=NNc2cc(N3CCOCC3)nc(OCCc3ccccn3)n2)c1`, the “activity change, negative = inhibition” value was -0.95%.

With `C[C@@]12O[C@@H](C[C@]1(O)CO)n1c3ccccc3c3c4c(c5c6ccccc6n2c5c31)CNC4=O`, the “activity change, negative = inhibition” value is -7.43%. With `CCS(=O)(=O)c1cccc(-c2cc(C(=O)NC3CCN(C)CC3)c(C)c3[nH]c4ncc(C)cc4c23)c1`, the outcome was inactive.

As for `CC(=O)Nc1sc2c(c1-c1nc3ccccc3s1)CNC2`, the result was inactive. On to `Cc1cnc(Nc2ccc(F)cc2Cl)nc1-c1c[nH]c(C(=O)N[C@H](CO)c2cccc(Cl)c2)c1`, for which the outcome was inactive. Turning to `CN(C)c1nc(Cc2ccc(NC(=O)c3ccc4ccccc4c3)cc2)nc(Cl)c1CC(=O)O`, the result was inactive. As for `OCCCNc1cc(-c2ccnc(Nc3cccc(Cl)c3)n2)ccn1`, the outcome was inactive.

For `O=C(Nc1nc2cccc(-c3ccc(CN4CCS(=O)(=O)CC4)cc3)n2n1)C1CC1`, the outcome was inactive. For `COc1cccc2c(NCc3ccccc3)nc(-n3c(N)nc4ccccc43)nc12`, the result was inactive. With `CN1c2cc(O)c(N=NC(N)=O)cc2CC1S(=O)(=O)O` (stereo not given), the “activity change, negative = inhibition” value is -4.12%. Turning to `C[C@@H](Oc1cc(-c2cnn(C3CCNCC3)c2)cnc1N)c1c(Cl)ccc(F)c1Cl`, the outcome was inactive. `Nc1ccc(C(=O)c2cc3c(ccc4ccccc43)[nH]2)cc1`: the “activity change, negative = inhibition” value is -8.01%. `CCC[C@H](NC(=O)C(C#N)=Cc1cccc(Br)n1)c1ccccc1`: the “activity change, negative = inhibition” value was -8.26%. Turning to `CC(=O)Nc1nc(C)c(-c2ccc(Cl)c(S(=O)(=O)NCCO)c2)s1`, the result was inactive. Take `Cc1cc(Nc2cc(CN3CCOCC3)c3nc(C)c(Cc4ccc(Cl)cc4F)n3n2)n[nH]1`: the outcome was inactive.

Take `CCN(CC)CCNC(=O)c1ccc2nc(-c3ccccc3)c(-c3ccc(CN4CCC(n5c(=O)[nH]c6ccccc65)CC4)cc3)nc2c1`: the result was inactive. Turning to `CC(C)c1cc(C(=O)N2Cc3ccc(CN4CCN(C)CC4)cc3C2)c(O)cc1O`, the result was inactive.

As for `COc1cccc2nc(-c3cccs3)nc(NN3C(=O)C=C(C)C3=O)c12`, the “activity change, negative = inhibition” value is -30.4% [at 114 µM]. On to `Cc1cc(Nc2nc(N[C@@H](C)c3ccc(F)cc3)c(C#N)cc2F)n[nH]1`, for which the outcome was inactive.

In the case of `Cc1nc2cnc3ccc(C#Cc4cccnc4)cc3c2n1-c1ccc(C(C)(C)C#N)cc1`, the “activity change, negative = inhibition” value was 2.33%.

In the case of `Cn1c2cc(S(C)=O)sc2c2cnn(Cc3cccc(N)c3)c(=O)c21` (stereo not given), the “activity change, negative = inhibition” value was -9.81%. Same read-out and setting: for `C=CC(=O)Nc1cccc(Oc2nc(Nc3ccc(N4CCN(C)CC4)cc3)ncc2Cl)c1` the value was -14.4%. As for `CS(=O)(=O)c1ccc(-c2cnc(N)c(C(=O)Nc3ccccc3)n2)cc1`, the result was inactive.
